Screening results as filed in PubChem BioAssay.
This is a sample that favours compounds with a hit; in the whole collection about 1.2% have one here.
FadD28 FP inh = inhibitors of FadD28 bisubstrate probe binding, primary screen, biochemical, fluorescence polarization, single point; Mycobacterium tuberculosis FadD28 fatty-acid-AMP ligase; inhibition, % at 12.5 µM; 0.22% of 360,000 active; AID 588549, 2011; in the data active = inhibition above about 8.5%, passing the limit was not always enough
PrP UTR inh = inhibition of PrP 5' UTR reporter expression. 0.35% of 340,000 active. AID 488862, 2010. cell-based PrP 5' UTR mRNA reporter, plate reader. inhibition, % (concentration not given with the values); in the data active = inhibition above about 52%; note: 0 = median of the neutral control wells
TcdB GH inh = TcdB glycohydrolase inhibitors, primary screen, biochemical, single point, plate reader | Toxin B (Clostridioides difficile), P18177 | TcdB glycohydrolase enzymatic assay | inhibition, % at 9.99 µM | 0.24% of 350,000 active | AID 652162, 2013; in the data active = inhibition above about 10%
BioA inh = M. tuberculosis BioA enzyme inhibitors, primary screen, biochemical, plate reader, single point, HTS; purified M. tuberculosis BioA enzyme; 0.096% of 360,000 active; inhibition, % at 9.99 µM; 7,8-diaminopelargonic acid synthase BioA (Mycobacterium tuberculosis); in the data active = inhibition above about 40%
PfHsp40 yeast = rescue of yeast from PfHsp40 toxicity, primary screen, S. cerevisiae, ATP luminescence | 0.68% of 340,000 active | S. cerevisiae expressing PfHsp40, growth rescue | growth rescue, % at 12.5 µM; in the data active = growth rescue above about 28%, passing the limit was not always enough;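 note: yeast W303a lacking pdr1 and pdr3 grown in galactose medium; growth measured after three days at 30 °C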
Yp Topo-I inh = Yersinia pestis topoisomerase I inhibitors, primary screen, biochemical, cleavage product accumulation, plate reader, single point; DNA topoisomerase I (Yersinia pestis CO92); activity, % at 10 µM; 0.064% of 360,000 active; Y. pestis Topo-I cleavage product accumulation; in the data active = activity above about 50%, passing the limit was not always enough
* hit, by the source's call; u = inconclusive; x = no result given; ! = not active in a repeat.

SMILES | FadD28 FP inh | PrP UTR inh | TcdB GH inh | BioA inh | PfHsp40 yeast | Yp Topo-I inh
Cc1noc(C)c1S(=O)(=O)N(C)C[C@@H]1Oc2ccc(NS(=O)(=O)c3ccccc3)cc2C(=O)N([C@@H](C)CO)C[C@@H]1C | x | x | x | 2.1 | x | x
Cc1n[nH]c(C)c1N=Nc1ccc(Br)cc1 | -3.2 | -50.4 | 1.9 | -1.2 | 242.1* | -8.6
Cc1ccc(/C=C2\SC(=S)N(Cc3ccccc3)C2=O)o1 | -0.9 | -25.7 | x | -3.0 | -0.7 | 2.9
O=C(NNC(=O)c1cc2ccccc2cc1O)Nc1ccc(F)cc1F | -3.0 | -6.0 | 2.7 | -0.4 | 24.8 | 1.9
CN(C)c1nc(-c2ccccn2)nnc1-c1ccccc1 | 3.0 | -9.3 | x | 0.6 | 392.9* | 1.0
CCN(C(=O)c1cnc2scc(C)n2c1=O)c1ccccc1C | -0.6 | -0.9 | 0.8 | -0.7 | 40.0* | -0.6
CCCCC(c1nnnn1Cc1ccco1)N1CCN(c2nc3ccccc3s2)CC1 (stereo not given) | -6.4 | -14.3 | x | 2.8 | 27.4* | 46.9
O=C(NCCc1ccc(Cl)cc1)c1ccc2c(=O)[nH]c3c(C(=O)NCC4CCCO4)sc(=S)n3c2c1 (stereo not given) | x | x | 1.1 | x | x | x
COc1cccc(CNC(=O)C[C@@H]2C=C[C@H](NC(=O)C3CCC3)[C@H](CO)O2)c1 | x | x | x | -0.1 | x | x
O=C(O)c1ccc(N/N=C/C2=C(N3CCOCC3)C(=C\c3ccccc3)/CC2)cc1 | 4.4 | -18.7 | -2.2 | 8.9 | 273.4* | -0.7
O=C(C1CCCCC1)N1CC(=O)N2[C@@H](CO)[C@H](c3ccc(Br)cc3)[C@@H]2C1 | x | x | -0.2 | x | x | x
CC(C)(C)n1nc(Cc2cccc3ccccc23)c2c(N)ncnc21 | 1.3 | 5.3 | 3.8 | -0.1 | 551.6* | 21.2
CC(C)(C)c1cc(-c2nc(N)nc(N)n2)c(O)c(C(C)(C)C)c1 | 4.0 | -11.2 | 0.2 | -0.4 | 225.4* | -3.1
O=C(CN1CCOCC1)NCC[C@H]1CC[C@H](NC(=O)Nc2ccc(Cl)cc2)[C@@H](CO)O1 | x | x | 0.2 | 3.5 | x | x
COC/C=C/C1=CC(=O)C[C@H](c2ccc3c(c2)OCO3)C1 | -1.7 | 6.5 | 1.1 | 7.1 | 3.8 | 7.5
CC(C)COc1ccc(S(=O)(=O)n2cc(F)c(=O)[nH]c2=O)cc1 | 1.2 | -3.3 | -1.0 | x | 35.7* | 8.2
Cc1cccc(-c2ccc([C@H]3[C@H](CO)N4CCCCN(Cc5cccnc5)C[C@@H]34)cc2)c1 | x | x | -0.1 | -0.8 | x | x
COC(=O)c1ccc2cc(OC)cc([N+](=O)[O-])c2n1 | -3.3 | -16.2 | 0.2 | x | 37.4* | 2.6
O=c1[nH]nc(Cc2ccccc2)c2ccccc12 | -2.9 | -15.8 | x | 0.5 | 6.0 | 9.2
C[n+]1c2ccccc2nc2ccc(NCCO)cc21 | 43.6* | -10.3 | 3.8 | 5.9 | -1.4 | 47.2
COc1ccc(C(=O)/C=C/c2ccc(O)cc2)c(O)c1CC=C(C)C | -8.3 | -24.6 | -1.1 | -3.6 | u | -38.5
O=[N+]([O-])c1cc(-c2ccccc2)cc([N+](=O)[O-])c1O | 2.4 | -20.2 | 3.0 | 4.7 | u | 7.6
Cc1cnc(N)c2c(=O)oc3ccccc3c12 | -0.1 | -23.8 | -0.1 | 1.2 | 1.8 | 4.2
Cc1ccnc2nc(C(=O)NC3CCCc4ccccc43)nn12 (stereo not given) | -1.4 | 0.1 | -1.1 | x | 147.5* | 12.0
CC(C)n1cnc2c(NCc3ccccc3)cc(Cc3ccc(F)cc3)cc21 | -3.2 | -11.3 | 1.4 | 0.2 | 115.4* | 5.1
SMILES | FadD28 FP inh | PrP UTR inh | TcdB GH inh | BioA inh | PfHsp40 yeast | Yp Topo-I inh
COc1cc(-c2noc(C)c2C#Cc2ccc(N)cc2)cc(OC)c1OC | -2.9 | 65.0* | 0.1 | -0.7 | -0.4 | 17.9
CC(Cc1cccs1)NC(=O)Nc1ccc(Cl)c(Cl)c1 (stereo not given) | -8.2 | -39.5 | x | 1.4 | 130.9* | -1.0
CC(C)N1CCc2c(sc(NC(=O)c3ccc4ccccc4c3)c2C(N)=O)C1 | -4.4 | -4.6 | -3.0 | -7.0 | 0.3 | -7.6
CCC(=O)c1c(O)n(C2CCCCCC2)c(=O)[nH]c1=O | -0.2 | -20.6 | x | -0.1 | 80.7* | -4.3
Oc1ccc(Nc2nc(Cl)nc(NCc3ccco3)n2)cc1 | -0.7 | -5.0 | 12.9* | x | -1.6 | -4.6
COc1ccc(C)cc1NC(=O)NNC(=O)c1cc2ccccc2cc1O | -3.7 | -26.0 | -1.7 | -1.2 | 0.9 | 1.3
COc1ccc(Cc2nnc3n2N=C(c2cc4ccccc4o2)CS3)cc1OC | -1.8 | 6.6 | x | -3.0 | 6.3 | 54.2*
Oc1ccc(NC(=S)Nc2ccccc2)cc1 | -2.7 | -4.9 | 10.6*! | 0.0 | 5.0 | -2.0
O=C(Nc1ccc(Cl)cc1)c1cccc(S(=O)(=O)Nc2ccccn2)c1 | -2.1 | -13.6 | 0.5 | -1.8 | -1.8 | -2.8
CCNC(=O)CCSc1nc2cc(Cl)ccc2o1 | -1.9 | -12.8 | x | 0.0 | 110.8* | -1.3
COCC#Cc1ccc([C@@H]2[C@H](CO)N3CCCCN(S(=O)(=O)c4ccccc4F)C[C@@H]23)cc1 | x | x | 0.8 | -0.2 | x | x
COC(=O)C1=C(c2ccc(-c3ccccc3)c(F)c2)C[C@@H]2CC[C@H]1N2C(=O)N1CCCC1 | -7.2 | -11.8 | 0.2 | 2.4 | 28.6* | 36.6
S=C(NCc1ccco1)Nc1ccc(Oc2ccc(Cl)cc2)cc1 | -4.6 | -8.7 | 0.4 | -0.1 | 194.3* | -2.4
O=c1[nH][nH]c(=O)c2c1[nH]c(=S)n2Cc1ccccc1 | -0.9 | -6.2 | 11.8* | 0.2 | -0.8 | 8.8
Cc1cccc(NC(=O)CN2C(=O)N/C(=C\c3cccn3-c3cccc(C(=O)O)c3)C2=O)c1 | 18.1* | -19.3 | -1.6 | x | x | 13.3
COc1ccccc1NC(=O)Nc1nnc(CC(=O)Nc2ccccc2C)s1 | -5.9 | 76.5* | 0.7 | x | -0.6 | 1.7
CN(C)c1ccc(-n2cccc2/C=C/[N+](=O)[O-])cc1 | 1.0 | -2.4 | 0.4 | x | 230.4* | -5.8
CCOC(=O)[C@@H]1[C@H]2COc3ccccc3[C@@H]2N2C(=O)N(c3ccc(C(F)(F)F)cc3)C(=O)[C@@]12C | -3.3 | -14.2 | 0.5 | 0.8 | 0.7 | 6.2
Cc1ccc(S(=O)(=O)c2c(CO)c(-c3ccccc3)nn2C)cc1 | 3.0 | -18.4 | 1.2 | x | -1.0 | 15.1
O=C(NC(Cc1ccccc1)C(=O)O)C1CCN(S(=O)(=O)c2ccccc2C(F)(F)F)CC1 (stereo not given) | 11.3* | -10.1 | -0.3 | 5.7 | 1.1 | -1.8
